Results reported in PubChem BioAssay AID1159580 (chemical genetic matrix, 2015).
“And” between values parts separate entries of the source, which are not always exact repeats. Equal values may be shown once. Among all 5,500 compounds or so, about 2,000 (36%) were called active. Not shown: some 18% with an inconclusive outcome. Rule as the data show it: active = normalized growth mostly below about 0.91 (no sharp cut-off); inconclusive = no clear call, values can overlap the other calls; inactive = mostly above about 0.92. This is one part of the list.

Assay: chemical genetic growth profiling, strain panel (AID 1159580);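 also: tested at 20 µM; growth read once vehicle control cultures reached saturation at 30 °C; 1 = growth at the plate median or of vehicle wells; lower values mean less growth of the strain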
Conditions: S. cerevisiae deletion strains, growth OD

Measured: normalized growth

CCCCc1nc(Cl)c(CO)n1Cc1ccc(-c2ccccc2-c2nn[nH]n2)cc1
inactive: locus YAL013W, strain DEP1, stronger effect = lower value 1.01 | locus YAL021C, strain ccr4, stronger effect = lower value 0.992 | locus YAL026C, strain drs2, stronger effect = lower value 0.99 | locus YAL030W, strain snc1, stronger effect = lower value 0.974 | locus YBL061C, strain skt5, stronger effect = lower value 0.99 | locus YBR009C, strain hhf1, stronger effect = lower value 0.993 | locus YBR021W, strain FUR4, stronger effect = lower value 1.01 | locus YBR023C, strain chs3, stronger effect = lower value 0.981 | locus YBR171W, strain sec66, stronger effect = lower value 0.994 | locus YBR229C, strain ROT2, stronger effect = lower value 1.01 | locus YBR231C, strain swc5, stronger effect = lower value 0.968 | locus YBR279W, strain paf1, stronger effect = lower value 0.986 | locus YCL011C, strain gbp2, stronger effect = lower value 0.984 | locus YCL016C, strain dcc1, stronger effect = lower value 0.983 | locus YCL029C, strain bik1, stronger effect = lower value 1.01 | locus YCL061C, strain MRC1, stronger effect = lower value 0.989 | locus YCL069W, strain vba3, stronger effect = lower value 0.985 | locus YCR088W, strain abp1, stronger effect = lower value 0.976 | locus YDL005C, strain med2, stronger effect = lower value 0.977 | locus YDL035C, strain GPR1, stronger effect = lower value 1.02 | locus YDL040C, strain nat1, stronger effect = lower value 0.971 | locus YDL074C, strain BRE1, stronger effect = lower value 1.03 | locus YDL101C, strain DUN1, stronger effect = lower value 1.01 | locus YDL134C, strain PPH21, stronger effect = lower value 1.01 | locus YDL185W, strain tfp1, stronger effect = lower value 1 | locus YDL192W, strain arf1, stronger effect = lower value 1 | locus YDR001C, strain nth1, stronger effect = lower value 0.992 | locus YDR069C, strain doa4, stronger effect = lower value 0.975 | locus YDR101C, strain arx1, stronger effect = lower value 0.996 | locus YDR137W, strain rgp1, stronger effect = lower value 0.986 | locus YDR150W, strain NUM1, stronger effect = lower value 1.01 | locus YDR159W, strain sac3, stronger effect = lower value 0.943 | locus YDR162C, strain NBP2, stronger effect = lower value 1.01 | locus YDR195W, strain ref2 0.93 | locus YDR297W, strain sur2, stronger effect = lower value 0.993 | locus YDR318W, strain mcm21, stronger effect = lower value 1.01 | locus YDR334W, strain swr1, stronger effect = lower value 0.966 | locus YDR335W, strain msn5, stronger effect = lower value 0.992 | locus YDR388W, stronger effect = lower value 1 | locus YDR392W, strain spt3, stronger effect = lower value 1 | locus YDR502C, strain sam2, stronger effect = lower value 0.997 | locus YEL003W, strain gim4, stronger effect = lower value 1.01 | locus YEL037C, strain rad23, stronger effect = lower value 0.985 | locus YEL061C, strain CIN8 (second series), stronger effect = lower value 0.982 | locus YEL061C, strain CIN8, stronger effect = lower value 1.01 | locus YER015W, strain faa2, stronger effect = lower value 0.996 | locus YER016W, strain bim1, stronger effect = lower value 0.976 | locus YER110C, stronger effect = lower value 1 | locus YER111C, strain swi4, stronger effect = lower value 0.967 | locus YER155C, strain BEM2 (second series), stronger effect = lower value 0.968 | locus YER155C, strain BEM2, stronger effect = lower value 0.973 | locus YER167W, strain BCK2, stronger effect = lower value 1.01 | locus YFR010W, strain ubp6, stronger effect = lower value 0.985 | locus YGL078C, strain dbp3, stronger effect = lower value 0.995 | locus YGL086W, strain mad1, stronger effect = lower value 0.993 | locus YGL167C, strain pmr1, stronger effect = lower value 0.978 | locus YGL173C, strain kem1, stronger effect = lower value 0.986 | locus YGL227W, strain vid30, stronger effect = lower value 0.982 | locus YGL240W, strain doc1, stronger effect = lower value 0.981 | locus YGL248W, strain PDE1, stronger effect = lower value 1.01 | locus YGL253W, strain hxk2, stronger effect = lower value 0.985 | locus YGR078C, strain PAC10, stronger effect = lower value 1.02 | locus YGR135W, strain pre9, stronger effect = lower value 0.998 | locus YGR229C, strain SMI1, stronger effect = lower value 1.01 | locus YGR252W, strain gcn5, stronger effect = lower value 1 | locus YHR013C, strain ard1, stronger effect = lower value 1.01 | locus YHR027C, strain rpn1, stronger effect = lower value 1 | locus YHR030C, strain SLT2, stronger effect = lower value 1.01 and 0.941 | locus YHR079C, strain IRE1 (second series), stronger effect = lower value 0.995 | locus YHR079C, strain IRE1, stronger effect = lower value 0.969 | locus YHR094C, strain hxt1, stronger effect = lower value 0.992 | locus YHR129C, strain ARP1, stronger effect = lower value 1.01 | locus YHR142W, strain chs7, stronger effect = lower value 0.986 | locus YHR200W, strain rpn10, stronger effect = lower value 0.999 | locus YIL066C, strain RNR3, stronger effect = lower value 1.01 | locus YIL073C, strain SPO22, stronger effect = lower value 1.08 | locus YIL125W, strain kgd1, stronger effect = lower value 0.994 | locus YIR030C, strain dcg1, stronger effect = lower value 0.995 | locus YJL092W, strain hpr5, stronger effect = lower value 1 | locus YJL095W, strain BCK1 (second series), stronger effect = lower value 0.985 | locus YJL095W, strain BCK1, stronger effect = lower value 1.02 and 0.998 | locus YJL115W, strain asf1, stronger effect = lower value 0.994 | locus YJL129C, strain trk1, stronger effect = lower value 0.963 | locus YJL134W, strain LCB3, stronger effect = lower value 1 | locus YJL154C, strain vps35, stronger effect = lower value 0.969 | locus YJL164C, strain tpk1, stronger effect = lower value 1 | locus YJL166W, strain qcr8, stronger effect = lower value 0.98 | locus YJL168C, strain set2, stronger effect = lower value 0.996 | locus YJL187C, strain SWE1 (second series), stronger effect = lower value 1.01 | locus YJL187C, strain SWE1, stronger effect = lower value 0.981 | locus YJR043C, strain POL32, stronger effect = lower value 1.02 | locus YJR066W, strain TOR1, stronger effect = lower value 0.987
